PLAP act = PLAP enzyme activators, biochemical, luminescence, HTS. purified PLAP enzyme, luminescent substrate read-out; stronger effect = higher value. activation fold at 20 µM. 96,000 compounds, 1.2% hits. AID 696, 2007; in the data active = activation fold above about 2
CYP2C9 inh = blockers of cytochrome P450 2C9 activity – biochemical, luminescence, ADME assay, primary screen. inhibition, % at 5 µM. CYP2C9 Supersomes, luciferin-H conversion. 96,000 compounds, 20% hits. P11712. AID 777, 2007;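 active = blocking of liver enzyme CYP2C9 beyond about 50% at 5 µM, limit read from the data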
Target sequence (P11712 whole entry, looked up): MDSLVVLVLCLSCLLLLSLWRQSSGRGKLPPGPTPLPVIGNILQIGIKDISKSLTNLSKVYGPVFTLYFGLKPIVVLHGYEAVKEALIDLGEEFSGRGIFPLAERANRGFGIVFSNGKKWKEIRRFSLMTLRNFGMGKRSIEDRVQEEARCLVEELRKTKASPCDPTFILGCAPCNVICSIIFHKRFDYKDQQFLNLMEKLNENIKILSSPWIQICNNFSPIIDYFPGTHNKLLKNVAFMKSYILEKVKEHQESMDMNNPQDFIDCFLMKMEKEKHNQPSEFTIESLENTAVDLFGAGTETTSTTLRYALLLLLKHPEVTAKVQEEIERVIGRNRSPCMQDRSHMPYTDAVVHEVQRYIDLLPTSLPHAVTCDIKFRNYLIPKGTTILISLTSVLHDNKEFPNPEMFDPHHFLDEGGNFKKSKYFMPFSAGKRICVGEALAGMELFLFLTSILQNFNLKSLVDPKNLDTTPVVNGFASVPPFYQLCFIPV
CYP2C19 act = human CYP2C19 activators, primary screen, biochemical, luminescence; activation factor at 5 µM; AID 1025, 2008; 96,000 tested, under 10 active; recombinant CYP2C19, luciferin-H EGE luminescence; stronger effect = higher value; 0 = fully inhibited enzyme, 1 = untreated enzyme;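 active = activation factor of at least 2 at 5 µM in the primary screen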;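 note: 0 = wells with 2.5 mM tranylcypromine and 1 = vehicle-only wells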
CYP2C9 activ = human CYP2C9 activators, primary screen, biochemical, luminescence | recombinant CYP2C9, luciferin-H conversion; stronger effect = higher value; factor 1 = untreated enzyme, 0 = blocked | activation factor at 5 µM | Cytochrome P450 2C9 (Homo sapiens), P11712 | 96,000 compounds, 1.4% hits;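 active = activation factor of 2 or more for CYP2C9 at a 5 µM dose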;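 note: 0 = sulfaphenazole-blocked wells and 1 = vehicle-only wells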
CYP2C19 inhib = blockers of cytochrome P450 2C19 activity – biochemical, luminescence, ADME assay, primary screen; AID 778, 2007; CYP2C19 Supersomes, luciferin-H EGE luminescence, 30 min; P33261; inhibition, % at 5 µM; 96,000 compounds, 21% hits;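 active = CYP2C19 inhibition above a set limit at 5 µM in the primary screen, cut at about 50% in these data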;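 note: plate controls were negative control wells for no effect and 2.5 mM tranylcypromine positive control for full effect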
The depositor's hits bear a star. Sampled rows, rich in hits. Any-hit rate of the full collection: about 31%.

`CCCCOCCCn1c(N)c(C(=O)OCCOC)c2nc3ccccc3nc21` gave PLAP act 1.4, CYP2C9 inh 52*, CYP2C19 act 0.6, CYP2C9 activ 0.5 and CYP2C19 inhib 38.
O=C(c1cccn2c(=O)c3cc(Br)ccc3nc12)N1CCC2(CC1)OCCO2 was read as PLAP act 1.6, CYP2C9 inh 55*, CYP2C19 act 0.7, CYP2C9 activ 0.5 and CYP2C19 inhib 32.
`CN(C)C(=O)Oc1c(Cl)cc(Cl)c2ccccc12` gave PLAP act 1.3, CYP2C9 inh -210, CYP2C19 act 0.7, CYP2C9 activ 3.1* and CYP2C19 inhib 32.
For CC(C)(C)C(O)C(Oc1ccc(Cl)cc1)n1cncn1 (stereo not given) the results were PLAP act 1.1, CYP2C9 inh 58*, CYP2C19 act 0, CYP2C9 activ 0.4 and CYP2C19 inhib 95*.
For O=C(CCN1C(=O)COc2ccccc21)N1CCC2(CC1)OCCO2 the results were PLAP act 1, CYP2C9 inh -12, CYP2C19 act 0.1, CYP2C9 activ 1.1 and CYP2C19 inhib 87*.
O=C(c1ccc(CS(=O)(=O)c2ccc(Br)cc2)o1)N1CCC2(CC1)OCCO2 was read as PLAP act 1, CYP2C9 inh 54*, CYP2C19 act 0.6, CYP2C9 activ 0.5 and CYP2C19 inhib 42.
For CC(C(=O)Nc1ccc(Br)cc1C(=O)c1ccccc1)N1CCOCC1 (stereo not given) the results were PLAP act 1.7, CYP2C9 inh 55*, CYP2C19 act 0.4, CYP2C9 activ 0.5 and CYP2C19 inhib 61*.
O=C1NC(=O)[C@]2(Cc3ccccc3N3CCN(c4ccccc4)CC32)C(=O)N1c1ccccc1 (stereo not given in full) was read as PLAP act 1.4, CYP2C9 inh 91*, CYP2C19 act 0.4, CYP2C9 activ 0.1 and CYP2C19 inhib 63*.
`O=C(C1CCN(S(=O)(=O)N2CCOCC2)CC1)N1CCC2(CC1)OCCO2` gave PLAP act 1.1, CYP2C9 inh -16, CYP2C19 act 1.1, CYP2C9 activ 1.2 and CYP2C19 inhib -11.
Screening CCC(C)C1N=C(c2ccccc2)c2cc(Cl)ccc2N(CC(=O)NCc2ccco2)C1=O (stereo not given) returned PLAP act 1.2, CYP2C9 inh -3, CYP2C19 act 1.1, CYP2C9 activ 1 and CYP2C19 inhib -9.
CC(=O)C1C2c3ccccc3OC1(C)N=c1s/c(=C/c3cnn(C)c3)c(=O)n12 (stereo not given) was read as PLAP act 1.4, CYP2C9 inh 26, CYP2C19 act 0.9, CYP2C9 activ 0.7 and CYP2C19 inhib 6.
`Clc1cnc(Oc2ccc(Oc3ncc(Cl)cc3Cl)cc2)c(Cl)c1` gave PLAP act 0.8, CYP2C9 inh -94, CYP2C19 act 0.9, CYP2C9 activ 1.9 and CYP2C19 inhib 5.
For Cc1ccc(Cn2nnnc2CN2CCC(n3nnc4cc(C)ccc43)CC2)cc1 the results were PLAP act 1.7, CYP2C9 inh 96*, CYP2C19 act 0.1, CYP2C9 activ 0 and CYP2C19 inhib 91*.
`Cn1c2ccccc2c2cnn(CC(=O)N3CCC4(CC3)OCCO4)c(=O)c21` gave PLAP act 1.5, CYP2C9 inh 14, CYP2C19 act 0.4, CYP2C9 activ 0.9 and CYP2C19 inhib 57*.
`COC(=O)C(C)Oc1cc(C)cc2oc(=O)c3c(c12)CCC3` (stereo not given) gave PLAP act 1.1, CYP2C9 inh 92*, CYP2C19 act 0.3, CYP2C9 activ 0.1 and CYP2C19 inhib 72*.
For CN(C)c1ccc(NC(=O)CN2C(=O)CN=C(c3ccccc3)c3cc(Cl)ccc32)cc1 the results were PLAP act 1.5, CYP2C9 inh 65*, CYP2C19 act 0, CYP2C9 activ 0.3 and CYP2C19 inhib 96*.
For CCC(C)N1C(=O)NC(=O)C2(Cc3c(ccc4ccccc34)N(C)C2)C1=O (stereo not given) the results were PLAP act 1.1, CYP2C9 inh 28, CYP2C19 act 0.6, CYP2C9 activ 0.7 and CYP2C19 inhib 41.
`CC(C)CCOC(=O)c1c(N)n(CC2CCCO2)c2nc3ccccc3nc12` (stereo not given) gave PLAP act 1.6, CYP2C9 inh 11, CYP2C19 act 1.1, CYP2C9 activ 0.9 and CYP2C19 inhib -9.
`COc1cc(C2SCC(=O)Nc3c2c(=O)[nH]n3C2CCCCCC2)cc(OC)c1OC` (stereo not given) gave PLAP act 1, CYP2C9 inh 16, CYP2C19 act 0.9, CYP2C9 activ 0.8 and CYP2C19 inhib 7.
CSc1nnc(C2CCNCC2)n1C was read as PLAP act 1, CYP2C9 inh -12, CYP2C19 act 1.2, CYP2C9 activ 1.1 and CYP2C19 inhib -22.
CC(C)c1ccc(N2C(=O)NC(=O)/C(=C\c3cnc(-c4ccccc4)nc3)C2=O)cc1 was read as PLAP act 1.1, CYP2C9 inh 24, CYP2C19 act 0.7, CYP2C9 activ 0.8 and CYP2C19 inhib 28.
c1cncc(C2CC(c3cccs3)n3ncnc3N2)c1 (stereo not given) was read as PLAP act 1, CYP2C9 inh -2, CYP2C19 act 0.9, CYP2C9 activ 1 and CYP2C19 inhib 12.
COCCCN1CCN(c2nnc3n2-c2sc(Br)cc2C(c2ccccc2Cl)=NC3)CC1 was read as PLAP act 1.5, CYP2C9 inh 27, CYP2C19 act 0.6, CYP2C9 activ 0.7 and CYP2C19 inhib 44.
For CN(C)P1(N(C)C)=NC(C(F)(F)F)=NC(C(F)(F)F)=N1 the results were PLAP act 1.4, CYP2C9 inh -20, CYP2C19 act 0.9, CYP2C9 activ 1.2 and CYP2C19 inhib 15.
Screening CCOC(=O)c1nc2ccccc2c(=O)n1-c1cccc(C)c1 returned PLAP act 1.2, CYP2C9 inh 52*, CYP2C19 act 0.6, CYP2C9 activ 0.5 and CYP2C19 inhib 41.
Clc1cccc(Cl)c1C1N2CCCN12 (stereo not given) was read as PLAP act 1, CYP2C9 inh 14, CYP2C19 act 0.9, CYP2C9 activ 0.9 and CYP2C19 inhib 11.
`COc1ccc(CCNCc2ccc(SC)cc2)cc1` gave PLAP act 0.8, CYP2C9 inh -3, CYP2C19 act 0.2, CYP2C9 activ 1 and CYP2C19 inhib 81*.
For O=C(CCS(=O)(=O)c1ccc(Br)cc1)N1CCC2(CC1)OCCO2 the results were PLAP act 0.9, CYP2C9 inh 14, CYP2C19 act 0.9, CYP2C9 activ 0.9 and CYP2C19 inhib 11.
O=c1c2ccccc2nc(N2CCCC2)n1-c1ccc(Cl)cc1 was read as PLAP act 0.8, CYP2C9 inh 13, CYP2C19 act 0.3, CYP2C9 activ 0.9 and CYP2C19 inhib 67*.
